Screening results from PubChem.
In the library only some 0.79% were active in any assay of this set; here they are far more common.
DAGLB inhibitor: diacylglycerol lipase beta (human) inhibition | Q8NCG7 | AID 504411 | inhibition, % at 5.17 µM | HEK293T DAGLB membrane lysate, EnzChek fluorogenic substrate | actives 0.059% (n = 340,000); in the data active = inhibition above about 34%;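 also: 0% = enzyme with vehicle and 100% = wells lacking enzyme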
LANA-H2A inh: blocks KSHV LANA binding to histone H2A/H2B; Q9QR71; cell-free LANA-H2A/H2B peptide, fluorescence polarization; inhibition, % (test concentration not listed); actives 0.6% (n = 320,000); AID 2629; in the data active = inhibition mostly above about 10%, no sharp cut-off; inactive = mostly below about 6.7%
hiPSC survival: hiPSC single-cell survival enhancement. survival enhancement, % at 20 µM. AID 602274. actives 0.044% (n = 360,000). ATPlite luminescence; 100% = ROCK inhibitor wells, 0% = DMSO; in the data active = survival enhancement above about 18%;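 also: cells exposed to compounds for 16 hours before the ATP read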
HDAC3 inh: human HDAC3 inhibition; inhibition, % at 8.3 µM; actives 0.15% (n = 320,000); recombinant HDAC3, fluorogenic peptide/trypsin coupled, fluorescence; O15379; AID 2718; in the data active = inhibition above about 26%, passing the limit was not always enough
Target sequence (O15379 whole entry, looked up): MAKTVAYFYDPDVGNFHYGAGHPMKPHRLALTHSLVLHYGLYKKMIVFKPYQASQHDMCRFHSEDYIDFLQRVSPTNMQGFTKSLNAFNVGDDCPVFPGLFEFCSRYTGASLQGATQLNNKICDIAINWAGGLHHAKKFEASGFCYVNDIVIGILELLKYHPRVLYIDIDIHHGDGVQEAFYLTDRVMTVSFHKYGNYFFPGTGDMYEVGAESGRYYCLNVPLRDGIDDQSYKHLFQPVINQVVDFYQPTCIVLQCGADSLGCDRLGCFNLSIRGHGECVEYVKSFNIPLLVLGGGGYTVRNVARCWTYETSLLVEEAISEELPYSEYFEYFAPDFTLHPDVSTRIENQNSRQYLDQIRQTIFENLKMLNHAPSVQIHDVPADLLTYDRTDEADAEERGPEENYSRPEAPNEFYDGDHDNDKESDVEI
An asterisk follows results filed as active; ? = inconclusive; . = not tested or not shown; + = active, no number.

SMILES	DAGLB inhibitor	LANA-H2A inh	hiPSC survival	HDAC3 inh
CC(C)CC(NC(=O)c1cccc(Cl)c1)C(=O)O (stereo unspecified)	0.5	-6.2*	-0.6	-1.9
Cc1ccc(SCc2nc(N)nc(Nc3ccccc3C)n2)c(C)c1	-3.0	63.8*	3.8	?
COc1ccc(CNC(=O)CN2C(=O)c3ccc([N+](=O)[O-])cc3C2=O)cc1	0.1	23.0*	-0.5	2.9
NC(=O)c1c(-c2ccccc2)oc2ccc(O)cc12	0.3	17.1*	3.6	3.2
CCCCCOc1ccc(NC(=O)C2OC3OC(C)(C)OC3C3OC(C)(C)OC23)cc1 (stereo unspecified)	-0.8	-6.0	-2.3	-1.1
COc1cccc(-c2nc3nc(C)cc(C)n3c2NC2CCCC2)c1	.	.	0.3	.
CCN(CC(=O)Nc1ccc(OC)cc1)C(=O)c1ccc2c(c1)NC(=O)CS2	1.2	.	0.2	.
O=C(NC(Cc1c[nH]c2ccccc12)C(=O)O)c1cccc(S(=O)(=O)N2CCCCC2)c1 (stereo unspecified)	-1.3	.	4.5	.
O=C(c1cc2ncc(CCCl)cn2n1)N1CCCCCC1	-0.1	5.4	-1.5	-3.3
O=C(Nc1nc2c(Br)cccc2s1)C1CC1	0.4	-2.2	-0.5	46.4*
CC1CCc2onc(C(=O)NCc3ccco3)c2C1 (stereo unspecified)	0.3	+	-0.6	2.4
C=CCn1c(SCc2c(C)noc2C)nc2sc(C)c(C)c2c1=O	-5.3	55.7*	1.8	-4.0
CC(C)(C)OC(=O)N1CCC2(CC1)C(C#N)=C(N)OC1=C2C(=O)CCC1	2.1	-3.3	0.0	-0.7
O=C(COC(=O)c1nc(Cl)ccc1Cl)NCc1ccccc1	-0.5	14.4*	1.9	-6.3
c1ccc2c(c1)OCC(c1nnc3n1-c1ccccc1SC3)O2 (stereo unspecified)	-2.3	17.4*	0.2	1.8
NC(=O)c1c(NC(=O)c2ccc(N3C(=O)CCC3=O)cc2)sc2c1CCCC2	5.8	-2.9	0.8	4.3
Cc1ccc(-n2c(SC3CCOC3=O)nc3ccccc3c2=O)cc1 (stereo unspecified)	.	-0.8	.	-3.2
COc1ccc2c(c1)c(=O)oc1cc(O)ccc12	-3.2	-0.1	-1.1	-4.8
O=C1OC(Nc2nc(-c3ccc(F)cc3)cs2)c2ccccc21 (stereo unspecified)	-3.8	2.4	-0.7	1.8
CSc1nc2cc(Oc3cccc(Cl)c3Cl)c(Cl)cc2[nH]1	-0.8	3.1	0.3	29.0*
COc1cccc2c1Oc1ncccc1N(C(=O)CCC(=O)NCc1cccc(C)c1)C2	1.1	4.6	-0.5	3.5
COc1ccc(N2CCN(C(=O)CS(=O)Cc3nc(-c4ccc(OC)c(OC)c4)oc3C)CC2)cc1 (stereo unspecified)	-0.9	15.5*	-0.3	-6.6
CSc1nc(=S)c2[nH]c(=S)[nH]c2[nH]1	2.3	-0.4	0.0	36.5*
CCOc1ccccc1Nc1nnc(SCC(=O)NC2CC2)s1	-1.1	0.9	0.0	-4.8
CCC(C(=O)NC1CC1)n1nc(C)c2c(C)n(-c3ccccc3)nc2c1=O (stereo unspecified)	-0.1	19.3*	0.5	-1.7
SMILES	DAGLB inhibitor	LANA-H2A inh	hiPSC survival	HDAC3 inh
COc1cc(NC(=O)SC2=NCCS2)cc(OC)c1	-1.8	.	1.3	.
Cc1nc(N2CCN(S(=O)(=O)c3ccccc3C#N)CC2)c2c(-c3ccccc3)csc2n1	-4.2	.	-0.3	6.6
Cc1cc(C)n(-c2ccc(NC(=O)C3CCCCN3C(=O)c3ccoc3)cc2)n1 (stereo unspecified)	0.3	54.7*	-0.1	-2.1
CCCN1C=CC(=C/C=C(\C#N)C(=O)OCC)C=C1	.	-54.6	.	30.4*
COc1cccc(CNC(=O)CC(NC(C)=O)c2ccccc2)c1 (stereo unspecified)	-1.8	-0.2	-0.7	-2.0
O=C(N/N=C/c1ccc(F)cc1)c1ccc(OCc2ccccc2)cc1	-6.1	1.1	0.5	6.6
O=C1ON=C(c2ccccc2)/C1=C/c1ccc(OS(=O)(=O)c2ccccc2)cc1	8.3	120.9*	-0.5	8.7
Cc1cc(Br)cn2c(Cc3ccsc3)c(-c3ccco3)nc12	.	.	1.8	.
C[C@@H]1NC(=O)c2cc([N+](=O)[O-])cc(I)c2NCC[C@@H](C(N)=O)NC(=O)[C@H](CC(N)=O)NC1=O	-0.7	18.4*	-2.0	14.4
CN(CC(=O)OCC(=O)NCc1ccccc1)S(=O)(=O)c1ccc(F)cc1	-2.1	+	-0.4	4.2
COc1ccc(NC2CCCN(C(=O)CCN3Cc4ccccc4C3=O)C2)cc1 (stereo unspecified)	-0.4	20.7*	-0.4	4.6
Fc1ccc(Oc2nc(-c3ccccc3)nnc2C(F)(F)F)cc1	2.3	10.1*	-0.3	6.9
